Screening results as filed in PubChem BioAssay.
A selection: hits, their analogues and other compounds. The true share with any hit is near 9.9%.
Tau fluor cs – counter-screen for tau fibril formation inhibitors | tau K18 P301L Alexa594 fluorescence, heparin fibrillization | Potency, µM (highest dose often 57.7 µM), without a hit: top-dose activity change, negative = decrease | 0.93% of 280,000 active; also: nearly all actives have a fitted effect of over 55% in size
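Human K18 P301L tau (15 uM unlabeled plus 0.24 uM Alexa 594-labeled, final) in 100 mM sodium acetate pH 7 was mixed with compound and 20 uM heparin and incubated 6 hr at 37 C.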
KDM4E inh – blocks human JMJD2E demethylase activity; B2RXH2; JMJD2E catalytic domain, FDH-coupled NADH fluorescence (FDH is formaldehyde dehydrogenase); Potency, µM (highest dose often 57.1 µM), without a hit: at the top dose activity change, negative = inhibition, actives largely listed as inhibitors; 1.6% of 230,000 active; active = well fitted inhibition curve with a large enough effect, not every such curve was filed as active; inconclusive = small, poorly fitted or top-dose-only effect, or another doubt; inactive = no such curve, though single readings can be large or run the other way;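 also: 0% = wells with enzyme and -100% = buffer wells without enzyme; nearly all actives have a fitted effect of over 50% in size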
Target sequence (B2RXH2 1-337 limits assumed): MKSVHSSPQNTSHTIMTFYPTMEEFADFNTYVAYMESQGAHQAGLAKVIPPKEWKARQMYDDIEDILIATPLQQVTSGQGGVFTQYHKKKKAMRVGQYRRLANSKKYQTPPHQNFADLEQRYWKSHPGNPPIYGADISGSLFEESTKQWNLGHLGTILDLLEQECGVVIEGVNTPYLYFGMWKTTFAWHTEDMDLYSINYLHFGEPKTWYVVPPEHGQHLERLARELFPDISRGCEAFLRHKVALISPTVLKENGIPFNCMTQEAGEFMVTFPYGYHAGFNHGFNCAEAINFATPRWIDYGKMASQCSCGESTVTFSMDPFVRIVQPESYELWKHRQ
Tau FP inhib – tau fibrillization inhibition (FP). P10636. K18 P301L tau heparin fibrillization, Alexa594 FP, 6 h. Potency, µM (series often up to 57.7 µM), inactives show at the highest dose activity, negative = inhibition, actives largely listed as inhibitors. 0.39% of 280,000 active. AID 1468; also: nearly all actives have a fitted effect of over 55% in size
Target sequence (P10636 561-689 P618L limits assumed): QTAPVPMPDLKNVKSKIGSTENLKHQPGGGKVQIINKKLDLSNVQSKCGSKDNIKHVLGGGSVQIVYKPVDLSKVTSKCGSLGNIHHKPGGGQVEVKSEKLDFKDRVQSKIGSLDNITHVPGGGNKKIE
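K18 P301L tau (15 uM unlabeled/0.24 uM Alexa 594-labeled, final) + compound + heparin 20 uM final; 100 mM NaOAc pH 7; 6 hr 37 C; ThT 30 uM final added, 1 hr RT; FP ex 555/em 632 nm.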
ALDH1A1 inh – ALDH1A1 (human) enzyme inhibition; P00352; Potency, µM (highest dose often 75.3 µM), for inactives: top-dose activity, negative = inhibition, actives largely listed as inhibitors; Purified ALDH1A1, NADH fluorescence, propionaldehyde substrate; 7.3% of 220,000 active; active = well fitted inhibition curve with a large enough effect, not every such curve was filed as active; inconclusive = small, poorly fitted or top-dose-only effect, or another doubt; inactive = no such curve, though single readings can be large or run the other way;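 also: plate controls were no enzyme wells and a reference inhibitor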
HPGD block – HPGD (human) dehydrogenase inhibition; AID 894; 4.3% of 150,000 active; Potency, µM, for the others: top-dose activity change, negative = inhibition, usual class: inhibitors; purified HPGD, NADH fluorescence kinetic, PGE2 substrate; P15428; active = well fitted inhibition curve with a large enough effect, not every such curve was filed as active; inconclusive = small, poorly fitted or top-dose-only effect, or another doubt; inactive = no such curve, though single readings can be large or run the other way
Target sequence (P15428 whole entry, looked up): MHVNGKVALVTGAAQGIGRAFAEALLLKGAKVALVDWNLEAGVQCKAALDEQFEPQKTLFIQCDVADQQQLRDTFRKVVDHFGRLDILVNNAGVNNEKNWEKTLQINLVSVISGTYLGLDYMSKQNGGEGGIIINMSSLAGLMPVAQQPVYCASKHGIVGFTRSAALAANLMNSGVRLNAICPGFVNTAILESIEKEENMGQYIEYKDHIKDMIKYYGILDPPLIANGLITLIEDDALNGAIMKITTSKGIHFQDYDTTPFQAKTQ
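20 nM HPGD preincubated 15 min at room temperature with compound in 50 mM Tris-HCl pH 8, 0.01% Tween 20. Started with 1 mM NAD+ and 30 uM prostaglandin E2; NADH fluorescence (360/450 nm) read 5 times over 30-s intervals, last minus first.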
Tau ThT inhib – inhibitors of human tau fibril formation, thioflavin T binding; AID 1460; 2.1% of 270,000 active; recombinant tau K18 P301L (four-repeat tau fragment), heparin-induced fibrillization, ThT fluorescence; Potency, µM (series often up to 57.4 µM), without a hit: at the highest dose activity, negative = inhibition, actives largely listed as inhibitors; P10636; also: nearly all actives have a fitted effect of over 55% in size
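Recombinant human tau K18 fragment […] carrying P301L, 15 uM unlabeled plus 0.24 uM Alexa 594-labeled, was fibrillized with 20 uM heparin in 100 mM sodium acetate pH 7 for 6 hr at 37 C; 30 uM ThT fluorescence read after 1 hr.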
An asterisk follows results filed as active; ? = inconclusive; nt = no result shown; [ ] = dose if it differs, or a comment. Unless noted, calls follow the shape of the dose curve; as a rule, active = well fitted curve in the direction sought with a large enough effect; inconclusive = small, poorly fitted or top-dose-only effect, or another doubt; inactive = no such curve, though single readings can be large; an effect the other way counts as inactive or inconclusive. Unless noted, % is scaled to controls: 0 for no effect and ±100 for the full control effect; potency is read from the fitted curve at half-maximal effect.

SMILES	Tau fluor cs	KDM4E inh	Tau FP inhib	ALDH1A1 inh	HPGD block	Tau ThT inhib
O=C(O)c1ccc(/C=N\Nc2ccc(S(=O)(=O)N3CCOCC3)cc2[N+](=O)[O-])cc1	-20.1%	-6.9%	2.8%	nt	nt	?
CC1CCCCC1NC(=O)COC(=O)COc1ccccc1Cl (centres undefined)	-5.7%	-4.9%	-0.2%	-4.7%	nt	-6.3%
Cc1cc(C(=O)CSc2nnc(-c3ccccc3F)o2)c(C)n1Cc1cccs1	-26.6%	-4.8%	-10.6%	0.7%	-6.7%	?
Cc1nnc(NC(=O)CSc2cn(Cc3ccccc3)c3ccccc23)s1	-17.1%	9.3%	-2.5%	?	-1.2%	-13.1%
CCn1c(CNc2ccc(Cl)cc2)nnc1SCC#N	1.2%	-9.4%	6.8%	7.5%	nt	-2.6%
Cc1ccc(NC(=O)NNC(=O)c2ccccc2)cc1	13.2%	1.2%	1.4%	3.2%	nt	12.0%
O=C(COc1ccccc1Cl)OCc1cc(=O)n2nc(C3CCCCC3)sc2n1	-5.0%	nt	3.0%	nt	nt	-15.3%
Cc1cc(C)nc(NC(=O)c2ccc(Cl)cc2Cl)n1	13.5%[2.34 µM]	-12.5%	-4.0%	-3.6%	nt	2.0%
Cc1ccc(C(=O)N2CCN(C3c4cccc5cccc(c45)C3NS(=O)(=O)c3ccccc3)CC2)cc1 (centres undefined)	-18.0%	-0.2%	-6.8%	22.4µM*	-6.3%	-21.2%
CCCOC(=O)CN1C(=O)c2ccccc2C1=O	3.0%	-2.7%	1.7%	22.4µM*	-5.9%	1.6%
COc1ccc(-n2c(O)c(/C=N/Nc3nc(C)cc(C)n3)c3ccccc3c2=O)cc1OC	-29.6%	?	5.8%	0.794µM*	nt	?
CCOC(=O)c1cnc2c(N=Nc3cccc(Cl)c3)c(N)nn2c1N	-12.6%	-0.7%	-2.6%	2.9%	-9.5%	2.51µM*
C=CCn1c(SCC(N)=O)nc2nc3c(cc2c1=O)COC(C)(C)C3	-4.0%	?	-1.6%	nt	nt	-1.5%
O=C(CSc1nc2ccccc2s1)CSc1nc2ccccc2s1	-20.9%	-0.5%	-6.5%	-5.2%	-14.1%	-10.4%
COc1cc([N+](=O)[O-])cc(/C=N/NC(=O)c2ccc(C)nc2)c1O	-10.5%	14.1µM*	6.7%	-7.7%	-13.4%	11.2µM*
Cc1ccc(NC(=S)NNC(=O)c2c(Cl)c(C)nn2C)cc1	-26.0%	1.0%	1.1%	?	-10.5%	?
N#CC(C#N)=c1ccc2c(c1)NC1(CCCCC1)N=2	?	-8.0%	25.1µM*	-12.0%	-19.1%	14.1µM*
CCCCS(=O)(=O)N1CCc2nc(-c3ccc(OC)cc3C)c3c(c2C1)CO[C@@H](c1ccccc1)C3	6.5%[11.6 µM]	-5.4%[11.4 µM]	-2.1%[11.6 µM]	0.447µM*	-5.2%	0.3%[11.5 µM]
CNC(=O)c1cc(NC(=O)CCn2nc(-c3ccc(C)cc3)c3ccccc3c2=O)ccc1OC	-4.4%	-1.9%	-0.2%	nt	nt	-11.3%
C/C(CC(=O)Nc1cc(Cl)ccc1Cl)=N\NC(N)=S	2.0%	-4.4%	3.1%	12.6µM*	-6.1%	2.0%
Clc1ccc(CSc2ccc(-c3ccco3)nn2)cc1	-10.7%	-6.0%	-9.0%	-5.2%	nt	-17.8%
CC1=C(C(=O)Nc2ccccc2C(F)(F)F)C(c2sccc2C)NC(=S)N1 (centres undefined)	-2.6%	?	-7.3%	4.47µM*	nt	-2.2%
Cc1ccccc1C(=O)NCc1ccc2c(c1)CCN2C(=O)c1ccc(F)cc1	-8.1%	nt	2.9%	nt	nt	-6.6%
COc1cc(C2CC(=O)N3CN(Cc4ccco4)CSC3=C2C#N)ccc1OCc1ccccc1 (centres undefined)	?	?	?	7.94µM*	25.1µM*	20µM*
COc1ccc(C[N+](C)(C)N)cc1OC	nt	nt	nt	-3.2%[13.5 µM]	-3.4%	nt
SMILES	Tau fluor cs	KDM4E inh	Tau FP inhib	ALDH1A1 inh	HPGD block	Tau ThT inhib
CCOCCCNC(=S)Nc1ccc(S(N)(=O)=O)cc1	1.6%	-1.7%	-5.0%	5.4%	14.1µM*	9.4%
O=c1c(OC2OC(CO)C(O)C(O)C2OC2OC(CO)C(O)C(O)C2OC2OC(CO)C(O)C(O)C2O)c(-c2ccc(O)c(O)c2)oc2cc(O)cc(O)c12 (centres undefined)	-9.2%	14.1µM*	-7.2%	nt	nt	?
COc1cc(/C=C2\SC(=S)N(NS(=O)(=O)c3ccc(C)cc3)C2=O)ccc1O	-15.9%	-0.9%	6.5%	25.1µM*	nt	10µM*
O=C(O)c1ccccc1N/N=C/c1cc(Br)cc(Br)c1O	?	-8.9%	21.8%	nt	nt	14.1µM*
COc1ccc(Br)cc1CN(C)C(C)C(=O)Nc1cccc(C(C)=O)c1 (centres undefined)	-8.2%	-9.7%	3.0%	10µM*	nt	-15.7%
O=C(CSc1nnc(-c2ccccc2Cl)o1)Nc1ccc2c(c1)OCCO2	-18.9%	5.9%	-5.0%	20µM*	-9.8%	-12.9%
COC(=O)c1c(-c2ccco2)csc1NC(=O)C1CC=CCC1C(=O)O (centres undefined)	-6.7%	0.0%	-4.3%	12.6µM*	nt	-4.1%
O=C(Cc1ccc(F)cc1)OCC(=O)c1cc2ccccc2o1	-17.2%	-24.6%	-6.8%	?	?	-12.2%
COc1ccc(CN(C(=O)c2ccco2)c2ccccc2)cc1	-4.9%	2.1%	0.9%	-3.6%	-20.8%	-5.4%
CC(Cc1ccccc1)NC(=O)c1cc([N+](=O)[O-])ccc1Cl (centres undefined)	-6.5%	6.0%	1.1%	nt	nt	-6.8%
COc1ccc(CNc2cc(-c3ccoc3)ncn2)c(OC)c1	nt	nt	nt	25.1µM*	nt	nt
CC1(C)C(=O)NC2=C1C(=O)C(=O)c1ccccc12	-28.2%	?	?	28.2µM*	-10.7%	17.8µM*
Cc1cccc(NC(=O)Cc2coc3ccc4ccccc4c23)n1	-21.4%	?	1.9%	-3.7%	15.8µM*	-8.6%
COc1cc(S(=O)(=O)N2CCCCC2)ccc1NC(=O)c1ccccc1Cl	-23.6%	-28.2%	-1.9%	2µM*	-15.9%	-2.6%
Cn1c(CSc2nc3ccccc3s2)n[nH]c1=S	-0.1%	-10.4%	5.4%	?	-27.9%	-6.2%
COc1ccc(N2C(=O)CC(N3CCN(Cc4ccc5c(c4)OCO5)CC3)C2=O)cc1 (centres undefined)	-1.5%	-4.6%	6.0%	28.2µM*	nt	-4.4%
Cc1nnsc1C(=O)NNc1ccc(C(C)(C)C)cc1	-12.6%	-3.4%	-6.6%	31.6µM*	nt	-16.0%
CCOC(=O)Cc1ccc(NC(=O)N(Cc2ccc(CC)cc2)Cc2cn[nH]c2-c2ccc(OC)cc2)cc1	-19.0%	nt	6.9%	nt	nt	?
N#Cc1c(NC(=S)NC(=O)c2ccccc2)sc2c1CCCC2	-8.9%	5.7%	-1.1%	3.16µM*	25.1µM*	-15.7%
